Data on six compounds can be found in ChEMBL document CHEMBL3433997, “St. Jude Leishmania screening dataset” (2016).

The structures appear in SMILES notation.

Assay type in all cases: functional
The target of test [1] is Solute carrier family 2, facilitated glucose transporter member 1 (Homo sapiens) (UniProt P11166). Description: ST_JUDE_LEISH: Cytotoxicity at 2uM final concentration against transgenic Leishmania Mexicana promastigotes LmGLUT1 that are glucose transport deficient and complemented with the human glucose transporter GLUT1. Activity is measured by DNA content using SYBR green in vitro.

Test [2] concerns the target Hexose transporter 1 (Plasmodium falciparum) (UniProt O97467). The test is described as follows: ST_JUDE_LEISH: Cytotoxicity at 2uM final concentration against transgenic Leishmania Mexicana promastigotes LmPfHT that are glucose transport deficient and complemented with the Plasmodium falciparum hexose transporter. Activity is measured by DNA content using SYBR green in vitro.

The target of test [3] is Glucose transporter (Leishmania mexicana) (UniProt O61059). Description: ST_JUDE_LEISH: Cytotoxicity at 2uM final concentration against transgenic Leishmania Mexicana promastigotes LmGT2 that are glucose transport deficient and complemented with the L. Mexicana glucose transporter 2. Activity is measured by DNA content using SYBR green in vitro.

Chain of Solute carrier family 2, facilitated glucose transporter member 1 (Homo sapiens) (P11166 whole entry): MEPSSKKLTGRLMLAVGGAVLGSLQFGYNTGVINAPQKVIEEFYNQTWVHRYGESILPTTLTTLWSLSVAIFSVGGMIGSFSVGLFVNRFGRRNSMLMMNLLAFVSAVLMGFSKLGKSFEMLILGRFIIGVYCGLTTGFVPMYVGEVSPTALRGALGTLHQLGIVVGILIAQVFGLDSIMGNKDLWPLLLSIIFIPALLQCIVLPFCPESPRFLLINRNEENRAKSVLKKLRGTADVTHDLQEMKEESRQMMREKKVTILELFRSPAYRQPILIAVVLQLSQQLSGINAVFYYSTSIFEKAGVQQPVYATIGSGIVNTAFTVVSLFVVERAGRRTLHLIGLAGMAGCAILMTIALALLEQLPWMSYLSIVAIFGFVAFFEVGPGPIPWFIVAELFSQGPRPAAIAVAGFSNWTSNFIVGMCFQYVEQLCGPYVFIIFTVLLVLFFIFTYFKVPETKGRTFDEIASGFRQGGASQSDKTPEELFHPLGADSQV

In general, inhibition refers to the change of the read-out against control, counted positive when it falls. Regarding `Cc1ccc2c(c1)nc(N)n2C[C@H](O)c1ccccc1`, the results for the inhibition in test [1], in test [2] and in test [3] were 1.01%, 1.37% and 1.1%, respectively.

As for `O=c1c(NCCCN(Cc2ccc(F)cc2)c2ccccn2)c(NCc2ccncc2)c1=O`, the figures for the inhibition in test [1], in test [2] and in test [3] were 4.35%, 3.53% and 5.17%, respectively.

Regarding `CCCCCCCN1CC[C@@H](CCC(O)c2ccnc3ccc(OC)cc23)[C@@H](CC)C1` (stereo partly drawn), the inhibition is -0.47% in test [1], 0.63% in test [2] and 0.73% in test [3].

For `CC1(C)NC(N)=NC(=N)N1OCCc1ccc(N)cc1`, the inhibition in test [1] stood at 5.6%; in test [2], 6.43%; in test [3], 5.49%.

In the case of `O=C(NC1CC1)c1cnc(N2CCCC(c3ccccc3)C2)c(Cl)c1` (stereo not drawn), the inhibition was 0.97% in test [1], -0.31% in test [2] and -4.58% in test [3].

In the case of `CC(C)(C)c1cc(C(=O)N2CCN(c3nccnc3C#N)CC2)n(Cc2ccccc2)n1`, the values for the inhibition in test [1], in test [2] and in test [3] were 1.68%, 1.96% and 1.02%, respectively.
